Data published in PubChem BioAssay AID1159580 (chemical genetic matrix, 2015).
Values joined by “and” are separate entries in the source; they are usually repeats but may differ in a detail not shown here. Equal entries are not always repeated. Out of some 5,500 compounds screened, about 2,000 (36%) were called active. Roughly 18% stayed inconclusive and do not appear here. Rule as the data show it: active = normalized growth mostly below about 0.91 (no sharp cut-off); inconclusive = no clear call, values can overlap the other calls; inactive = mostly above about 0.92. This is one part of the list.

Assay: chemical genetic growth profiling, strain panel (AID 1159580);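 also: tested at 20 µM; growth read once vehicle control cultures reached saturation at 30 °C; 1 = growth at the plate median or of vehicle wells; lower values mean less growth of the strain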
Conditions: S. cerevisiae deletion strains, growth OD

Measured: normalized growth

CC(=O)Oc1ccc2c(c1)CCC1C2CC[C@]2(C)C(=O)CCC12 (some centres undefined)
active: locus YDR137W, strain rgp1, active compounds read low 0.808
inactive: locus YAL013W, strain DEP1, active compounds read low 0.985 | locus YAL021C, strain ccr4, active compounds read low 0.995 | locus YAL026C, strain drs2, active compounds read low 0.992 | locus YAL030W, strain snc1, active compounds read low 0.972 | locus YBL061C, strain skt5, active compounds read low 0.987 | locus YBR009C, strain hhf1, active compounds read low 0.986 | locus YBR021W, strain FUR4, active compounds read low 0.961 | locus YBR023C, strain chs3, active compounds read low 0.985 | locus YBR171W, strain sec66, active compounds read low 0.963 | locus YBR229C, strain ROT2, active compounds read low 1 | locus YBR231C, strain swc5, active compounds read low 0.984 | locus YBR279W, strain paf1, active compounds read low 0.98 | locus YCL011C, strain gbp2, active compounds read low 0.994 | locus YCL016C, strain dcc1, active compounds read low 0.997 | locus YCL029C, strain bik1, active compounds read low 1.03 | locus YCL061C, strain MRC1, active compounds read low 0.985 | locus YCL069W, strain vba3, active compounds read low 0.986 | locus YCR088W, strain abp1, active compounds read low 0.979 | locus YDL005C, strain med2, active compounds read low 0.959 | locus YDL035C, strain GPR1, active compounds read low 0.957 | locus YDL040C, strain nat1, active compounds read low 0.989 | locus YDL074C, strain BRE1, active compounds read low 0.911 | locus YDL101C, strain DUN1, active compounds read low 1 | locus YDL134C, strain PPH21, active compounds read low 0.977 | locus YDL185W, strain tfp1, active compounds read low 1 | locus YDL192W, strain arf1, active compounds read low 1.01 | locus YDR001C, strain nth1, active compounds read low 0.985 | locus YDR069C, strain doa4, active compounds read low 0.969 | locus YDR101C, strain arx1, active compounds read low 1.02 | locus YDR150W, strain NUM1, active compounds read low 0.994 | locus YDR159W, strain sac3, active compounds read low 0.979 | locus YDR162C, strain NBP2, active compounds read low 0.998 | locus YDR195W, strain ref2 0.942 | locus YDR297W, strain sur2, active compounds read low 0.99 | locus YDR318W, strain mcm21, active compounds read low 1.01 | locus YDR334W, strain swr1, active compounds read low 0.984 | locus YDR335W, strain msn5, active compounds read low 0.992 | locus YDR388W, active compounds read low 1.02 | locus YDR392W, strain spt3, active compounds read low 1.03 | locus YDR502C, strain sam2, active compounds read low 1.01 | locus YEL003W, strain gim4, active compounds read low 0.988 | locus YEL037C, strain rad23, active compounds read low 0.989 | locus YEL061C, strain CIN8 (second series), active compounds read low 0.977 | locus YEL061C, strain CIN8, active compounds read low 0.998 | locus YER015W, strain faa2, active compounds read low 0.964 | locus YER016W, strain bim1, active compounds read low 0.991 | locus YER110C, active compounds read low 1.01 | locus YER111C, strain swi4, active compounds read low 0.96 | locus YER155C, strain BEM2 (second series), active compounds read low 0.923 | locus YER155C, strain BEM2, active compounds read low 1.02 | locus YER167W, strain BCK2, active compounds read low 1.02 | locus YFR010W, strain ubp6, active compounds read low 0.985 | locus YGL078C, strain dbp3, active compounds read low 1.02 | locus YGL086W, strain mad1, active compounds read low 1 | locus YGL167C, strain pmr1, active compounds read low 0.98 | locus YGL173C, strain kem1, active compounds read low 0.981 | locus YGL227W, strain vid30, active compounds read low 0.987 | locus YGL240W, strain doc1, active compounds read low 0.95 | locus YGL248W, strain PDE1, active compounds read low 0.949 | locus YGL253W, strain hxk2, active compounds read low 0.995 | locus YGR135W, strain pre9, active compounds read low 1.01 | locus YGR229C, strain SMI1, active compounds read low 1.03 | locus YGR252W, strain gcn5, active compounds read low 0.887 | locus YHR013C, strain ard1, active compounds read low 1 | locus YHR027C, strain rpn1, active compounds read low 0.969 | locus YHR030C, strain SLT2, active compounds read low 1.01 and 0.944 | locus YHR079C, strain IRE1 (second series), active compounds read low 1.02 | locus YHR079C, strain IRE1, active compounds read low 0.933 | locus YHR094C, strain hxt1, active compounds read low 1.02 | locus YHR129C, strain ARP1, active compounds read low 1.01 | locus YHR142W, strain chs7, active compounds read low 0.978 | locus YHR200W, strain rpn10, active compounds read low 1.02 | locus YIL066C, strain RNR3, active compounds read low 0.944 | locus YIL073C, strain SPO22, active compounds read low 0.921 | locus YIL125W, strain kgd1, active compounds read low 1.01 | locus YIR030C, strain dcg1, active compounds read low 1.02 | locus YJL092W, strain hpr5, active compounds read low 0.981 | locus YJL095W, strain BCK1 (second series), active compounds read low 0.985 | locus YJL095W, strain BCK1, active compounds read low 0.92 and 0.928 | locus YJL115W, strain asf1, active compounds read low 0.978 | locus YJL129C, strain trk1, active compounds read low 0.984 | locus YJL134W, strain LCB3, active compounds read low 1.01 | locus YJL154C, strain vps35, active compounds read low 0.979 | locus YJL164C, strain tpk1, active compounds read low 0.996 | locus YJL166W, strain qcr8, active compounds read low 0.96 | locus YJL168C, strain set2, active compounds read low 1.01 | locus YJL187C, strain SWE1 (second series), active compounds read low 0.969 | locus YJL187C, strain SWE1, active compounds read low 0.981
